From PubChem
FXIa mix inh: factor XIa (human) inhibition, mixture screen. P03951. purified FXIa, fluorogenic substrate, pooled mixtures. inhibition, % at 5 µM. 0.19% of 62,000 active. AID 680;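 also: each value is inhibition by a whole ten-compound pool holding the compound; 0% = enzyme with no mixture and 100% = wells lacking enzyme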
C1s inh: human complement C1s inhibition; purified C1s, fluorogenic AMC substrate, pooled mixtures; P09871; 0.16% of 62,000 active; mean inhibition % of two 10-compound mixtures (active compounds read high), % at 5 µM (by protocol);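 active = inhibition above 20% in each of the two 10-compound mixture wells holding the compound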;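 also: 0% = enzyme wells lacking compound mixture and 100% = no-enzyme blank wells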
FXIIa mix inh: factor XIIa (human) inhibition, mixture screen; P00748; purified FXIIa, fluorogenic substrate, pooled mixtures; inhibition, % at 5 µM; 0.2% of 62,000 active;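 also: 0% = enzyme without compound and 100% = no enzyme blank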
Cathepsin G inh: cathepsin G (human) inhibition; 0.2% of 62,000 active; AID 581; inhibition, % at 5 µM (by protocol); purified enzyme, AMC-tetrapeptide fluorescence, pooled mixtures; P08311;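 active = inhibition above 20% in each of the two mixture wells holding the compound; inactive = inhibition of 20% or less in either well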;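 also: 0% = enzyme control without mixture and 100% = blank lacking enzyme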
* hit, by the source's call. Hits are enriched below; roughly 0.5% of the tested compounds scored in any of these assays. Rule as the data show it, unless noted: active = inhibition above about 20% (passing the limit was not always enough); inactive = the rest.

SMILES	FXIa mix inh	C1s inh	FXIIa mix inh	Cathepsin G inh
CC1(C)C(c2ccccc2)=NC(c2cccnc2)N1O (stereo not given)	9	62*	5	8
C=Cn1ccnc1P(=S)(c1nccn1C=C)C1CCCCC1	0	3	11	9
